Among the data in ChEMBL document CHEMBL3988442, “University of Dundee, Small-Polar-MMV Screening Library” (2021) are Percent Effect values, retold here.

In assay [1] the target is T1, Aspartate--tRNA(Asp/Asn) ligase (Mycobacterium tuberculosis (strain ATCC 25618 / H37Rv)) (UniProt P9WFW3). Also: in the data most compounds retested in dose-response had high values.
T1 sequence (whole entry): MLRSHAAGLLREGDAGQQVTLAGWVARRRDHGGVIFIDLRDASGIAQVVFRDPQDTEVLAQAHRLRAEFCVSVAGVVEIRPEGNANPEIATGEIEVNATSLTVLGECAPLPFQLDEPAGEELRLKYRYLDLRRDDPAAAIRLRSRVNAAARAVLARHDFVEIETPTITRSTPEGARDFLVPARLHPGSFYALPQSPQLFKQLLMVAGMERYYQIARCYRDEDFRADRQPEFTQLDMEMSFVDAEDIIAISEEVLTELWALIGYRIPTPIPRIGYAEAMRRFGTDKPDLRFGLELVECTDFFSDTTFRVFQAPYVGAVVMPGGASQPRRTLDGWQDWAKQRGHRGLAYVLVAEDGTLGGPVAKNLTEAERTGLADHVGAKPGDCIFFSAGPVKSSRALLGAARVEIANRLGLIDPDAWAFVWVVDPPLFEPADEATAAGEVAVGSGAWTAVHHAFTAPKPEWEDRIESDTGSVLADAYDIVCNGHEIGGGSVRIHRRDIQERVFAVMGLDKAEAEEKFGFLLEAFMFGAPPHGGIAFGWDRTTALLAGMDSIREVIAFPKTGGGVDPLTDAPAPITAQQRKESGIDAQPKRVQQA
The assay can be described thus: Assay for Asp RNA synthetase-1 from Mycobacterium tuberculosis. The assay is classed as functional. More on the design: scale not given: direction of the effect not stated beside the values. To be noted: 30 µM.

In assay [2] the target is Shiga toxin 2 (Escherichia coli O157:H7) (UniProt P09385+P09386). The assay can be described thus: E. coli 0.157:H7 Shiga Toxin SOP - stx2 screening assay. More on the design: scale not given: direction of the effect not stated beside the values. The format is functional. To be noted: 30 µM.

Take `CCc1nc(CN(C)C2CCN(CCS(C)(=O)=O)C2)no1` (stereo not given): the Percent Effect in assay [1] was 3.04%; in assay [2], -32.8%.
The corresponding values for `Cc1nn(C)c(N2CCOCC2)c1CNC(C)c1ccco1` (stereo not given) are -3.01% and 5.98%.
Consider `O=C(c1ccc2c(c1)OCO2)N1CCCC(n2cccn2)C1` (stereo not given), for which the Percent Effect was 4.23% in assay [1] and 23.2% in assay [2].
On the same counts, the results for `CCOc1ccccc1-c1noc(CN2CCCC(O)C2)n1` (stereo not given) are -5.33% and 2.11%.
On to `CC(C)n1cc(S(=O)(=O)N2CCCCC2)cn1`, for which the figures for the Percent Effect in assay [1] and in assay [2] were -0.668% and -17.6%, respectively.
Take `Cc1nnc(C(C)NCC2(c3c(F)cccc3F)CCCC2)o1` (stereo not given): the Percent Effect in assay [1] was -1.77%; in assay [2], 9.79%.
With `CC(C)Oc1cc(N2C[C@@H](C)O[C@@H](C)C2)nc(N)n1`, the Percent Effect is -0.457% in assay [1] and 0.94% in assay [2].
Regarding `CCCc1n[nH]c(C2CN(CCNS(=O)(=O)CC)CCO2)n1` (stereo not given), the Percent Effect in assay [1] is 2.63%; in assay [2], -17%.
For `Cc1ccc(CC2CCCN2CC(=O)NCc2cccnc2)cc1` (stereo not given), the Percent Effect in assay [1] is 0.509%; in assay [2], 16.7%.
The corresponding values for `NC(=O)C1CCN(CCc2ccc(NC(=O)C3CCC3)cc2)CC1` are 3.99% and -2.25%.
As to `COC(=O)C(c1cc(F)ccc1F)N(C)C(=O)c1cccnc1O` (stereo not given), the results for the Percent Effect in assay [1] and in assay [2] were -4.32% and 8.11%, respectively.
The corresponding values for `O=C(c1cnc(-c2cccs2)s1)N1CCCC(n2cccn2)C1` (stereo not given) are 2.29% and 17.4%.
Turning to `COc1nn(C)c2c1CCCN(C(=O)c1cc[nH]n1)C2`, the Percent Effect is 0.229% in assay [1] and -2.49% in assay [2].
On to `Cc1cc(-c2ccc(C(=O)O)cc2)nc(C2CCCN(C(C)C)C2)n1` (stereo not given), for which the Percent Effect in assay [1] is -0.0735%; in assay [2] it was -2.97%.
The corresponding values for `COc1ccccc1N1CCC(CNCc2cccc(OC)c2OC)C1` (stereo not given) are 10.8% and -7.96%.
For the compound `Cc1ccc(OC2(C(=O)O)CCN(C(=O)c3ccc(F)cc3)CC2)cn1`, the Percent Effect in assay [1] was -4.69%; in assay [2], 10.4%.
On to `Cn1ccnc1C(NCc1csc(Br)c1)c1ccccc1` (stereo not given), for which the Percent Effect in assay [1] is -0.175%; in assay [2], -3.96%.
The corresponding values for `CC(C)c1nc(N2CC(N3CCCCC3C)C2)c2cnn(C)c2n1` (stereo not given) are -2.71% and -37.8%.
On the same counts, the results for `Cc1cccc(CN2C(=O)CCC23CCN(Cc2cccn2C)CC3)n1` are 0.796% and 0.0983%.
On the same counts, the results for `COCC(=O)N1CC[C@H]2C[C@H](C)O[C@@H]2C1` are -2.9% and 3.29%.
Take `Cc1nc(C)n(CC2CCCN2Cc2nc(N)c3ccccc3n2)n1` (stereo not given): the Percent Effect in assay [1] is -1.84%; in assay [2], -29.4%.
On the same counts, the results for `O=C(c1cccc(=O)[nH]1)N(Cc1ccsc1)CC1CCCO1` (stereo not given) are 0.0781% and -11.1%.
As to `O=C(NCC(O)CN1CCc2ccccc2C1)Nc1cccnc1` (stereo not given), the Percent Effect in assay [1] is -0.98%; in assay [2], -22.8%.
`CNC(=O)CS(=O)(=O)C1CCN(S(=O)(=O)c2c(F)cccc2F)CC1`: the Percent Effect in assay [1] is -1.03%; in assay [2] it was -5.55%.
The corresponding values for `Cc1cc(S(=O)(=O)N2CCc3ccc(F)cc32)cc(C(=O)O)c1C` are 2.1% and -5.86%.
Turning to `COc1ccc2c(c1)CN(Cc1nc3c(cnn3C)c(=O)[nH]1)CC2`, the Percent Effect in assay [1] is -4.4%; in assay [2], -3.66%.
In the case of `O=C(NCCc1ccccc1)C1CCC(Cn2cnnn2)CC1` (stereo not given), the Percent Effect is -4.3% in assay [1] and -20.1% in assay [2].
On the same counts, the results for `COCc1nc(C(=O)N2CCCCC2Cn2cccn2)cs1` (stereo not given) are 1.01% and 16.6%.
The corresponding values for `CS(=O)(=O)NC[C@]12COC[C@H]1CN(CC1CCCC1)C2` are 0.107% and 6.37%.
On to `CN(Cc1ccco1)[C@@H]1CN(C(=O)c2ccnnc2)[C@@H]2CCCO[C@H]12`, for which the Percent Effect is -2.73% in assay [1] and -1.33% in assay [2].
In the case of `CCn1cnnc1C1CCN(C(=O)c2ccc(Cl)s2)CC1`, the Percent Effect was -0.371% in assay [1] and -7.76% in assay [2].
The corresponding values for `Cn1cccc1CNC(=O)N(CCO)C1CCCc2ccccc21` (stereo not given) are -1.95% and -4.96%.
The corresponding values for `CC(c1nc(C(C)(C)C)no1)N1CCN(CC(=O)N2CCOCC2)CC1` (stereo not given) are -1.23% and 7.56%.
On to `CCc1nccn1-c1cncc(C2CCCN2Cc2ccc(F)cc2)n1` (stereo not given), for which the Percent Effect in assay [1] is 1.57%; in assay [2] it was -28.9%.
In the case of `CCS(=O)(=O)N1C[C@@H](OCc2cccnc2)[C@H]2OCCC[C@H]21`, the Percent Effect was found to be 3.4% in assay [1] and 5.21% in assay [2].
The corresponding values for `CN(C)CCOCC1CN(CC2CCOCC2)Cc2nnn(C)c21` (stereo not given) are -1.11% and -12.4%.
The corresponding values for `Cc1cnn(CCC(=O)N2CCCC(c3nc(C)no3)C2)c1` (stereo not given) are 4.08% and 3.29%.
Regarding `CCCNC(=O)c1cc2c([nH]c1=O)CC(c1cccs1)CC2=O` (stereo not given), the Percent Effect is -5.46% in assay [1] and -20.3% in assay [2].
Regarding `C[C@@H]1CN(C(=O)c2ccc(C#N)nc2)CC[C@@]1(O)C1CCOCC1`, the Percent Effect is -2.71% in assay [1] and -2.97% in assay [2].
The corresponding values for `CN1CCC(Oc2ccc(NC(=O)c3cccc(Cl)c3)cc2)CC1` are -0.327% and -51%.
As for `Nc1nccc(-c2c[nH]nc2C2CCCCC2)n1`, the Percent Effect in assay [1] is 6.92%; in assay [2], -26.9%.
For `Cc1nc2ccccc2c(=O)n1CCC(=O)N1CCNC(=O)C1`, the Percent Effect in assay [1] was -5.81%; in assay [2], 27.4%.
Consider `Cn1c(Cn2ccnc2)nnc1C1CCN(C(=O)C2(C)CC2)CC1`, for which the values for the Percent Effect in assay [1] and in assay [2] were -0.661% and -12.1%, respectively.
For `c1cc2nccc(CC3CCCN(Cc4ncc[nH]4)CC3)c2cn1` (stereo not given), the Percent Effect in assay [1] was 5.02%; in assay [2], -54.1%.
For the compound `CNC(=O)CS(=O)(=O)Cc1cc(Cl)c2c(c1)OCCCO2`, the Percent Effect is 0.857% in assay [1] and 0.921% in assay [2].
Regarding `c1ccc2cc(OCCN3CCn4c(nnc4C4CC4)C3)ccc2c1`, the Percent Effect in assay [1] was 3.95%; in assay [2] it was -16.6%.
The corresponding values for `O=C(c1ccc[nH]1)N1CCc2c(COCC3CC3)cncc2C1` are -0.626% and 1.55%.
Regarding `CC(C(=O)N1CCC(Nc2cccnn2)CC1)n1ccnc1` (stereo not given), the Percent Effect in assay [1] came to 7.4%; in assay [2], 0.729%.
Consider `Cc1ccc(C(CNC(=O)NCc2cc[nH]n2)N2CCOCC2)o1` (stereo not given), for which the results for the Percent Effect in assay [1] and in assay [2] were 0.256% and -34.1%, respectively.
On to `CC(C)c1cc(C(F)(F)F)n2nc(CCC(=O)O)nc2n1`, for which the Percent Effect is -1.46% in assay [1] and 52.4% in assay [2].
